In ChEMBL document CHEMBL4513216, “Probing the Open Global Health Chemical Diversity Library for Multistage-Active Starting Points for Next-Generation Antimalarials” (ACS Infect Dis, 2020) one finds INHIBITION data, which are given here for 70 molecules.

Hit rate of the full screen: of about 69,000 compounds, about 8,600 (12%) showed an effect of 50% or more. The sample as a whole holds a higher share of strong results than the screen did.

This test deals with Plasmodium berghei. Description: Screen against P. berghei liver stage (PbLuc), transformed with Luciferase, at 10uM. It counts as functional, HepG2. The following applies: tested at 10 uM.
Regarding `Cc1cc(NC(=O)CN2CCCC2c2noc(C(C)C)n2)no1` (stereo not given), the INHIBITION is listed as 50.3%. Take `c1ccn(Cc2noc3c2CN(Cc2ccsc2)CC3)c1`: the INHIBITION was 49.1%. The same measure for `Cc1ccc(C(=O)Nc2c(C(=O)N(C)C)nn(C)c2C)cc1`: -10.6%; for `COc1ccc2c(c1)CN(Cc1ccco1)C(=O)CCN2CC(C)(C)O`: 51.7%.

In the case of `Cc1ccc2c(c1)CCC2NCc1c(C)nn(C)c1N1CCOCC1` (stereo not given), the INHIBITION worked out at 33.8%. To `CC(C)CC(CO)NS(=O)(=O)Cc1ccon1` (stereo not given) belongs 23.8%.

Turning to `NC(=O)CN(CC1CCOC1)C1CC1` (stereo not given), the INHIBITION is reported as 9.16%. To `Cc1noc(C)c1C(=O)N[C@@H]1CCC[C@@H](Oc2ccccc2)[C@@H]1O` belongs 17.39%.

In the case of `CNC(=O)c1cccc(CN2CCN(c3ccncc3)CC2)c1`, the INHIBITION was 35.1%. In the case of `Cc1nc(CN(C)C2CCN(Cc3nnc(C4CC4)o3)C2)no1` (stereo not given), the INHIBITION came to -55.4%. For the molecule `CCCn1nc2c(cc1=O)CN(Cc1nc(-c3ccco3)no1)CC2`, the INHIBITION turned out to be 20.8%. Regarding `CC(Nc1nccc(CCC(F)(F)F)n1)c1nc(-c2ccccn2)no1` (stereo not given), the INHIBITION is on record as 21.2%. To `O=C1NCCN1C(CNS(=O)(=O)C1CC1)Cc1cccc(F)c1` (stereo not given) belongs 20.1%. Consider `CC1CCCCN1CCNC(=O)c1ccn(-c2ccc(F)cc2)n1` (stereo not given), for which the INHIBITION was determined as 34.1%.

Consider `Cc1c(CS(C)(=O)=O)cccc1NC(=O)CC1CCCC1`, for which the INHIBITION is -15.9%. The same measure for `Cc1cc(CN2CCCC(NS(C)(=O)=O)C2)ccc1-n1cncn1` (stereo not given): -3.14%. Take `CCc1cc(NCC(N)=O)nc(N2CCCCC2)n1`: the INHIBITION worked out at 32%. With `O=c1c(=CS(=O)(=O)Nc2ccccc2)[nH]c(=O)n2cccc12`, the INHIBITION is on record as -63.5%. As for `N#Cc1ccc(OC2CCN(C(=O)Cc3cccs3)CC2)nc1`, the INHIBITION came out at 65.7%. Regarding `Cn1cc(N2CCC3(CCCN(Cc4ccoc4)C3)C2=O)cn1` (stereo not given), the INHIBITION is -2.72%. Consider `CN1CC(=O)N(c2ccsc2)CC12CCN(C(=O)c1ccc[nH]1)C2` (stereo not given), for which the INHIBITION came to 15.9%. For `COc1cccc(CC(=O)N2CC[C@H]3[C@@H]2CCC(=O)N3C)c1`, the INHIBITION was -3.51%. To `COc1cc(CNc2cnn(CC(F)F)c2)ccc1O` belongs 21.9%; to `OCCOCc1n[nH]c2c1CN(Cc1cccs1)C2`, 58.5%; to `Cc1cccc(OCCSCCn2nc3ccccn3c2=O)c1`, 22%. With `Cc1ncc(CN(C)C(=O)Nc2ccc(CN3CCOC3=O)cc2)s1`, the INHIBITION stood at 22.5%. As for `N#Cc1ccc(NCc2cccc(COC3CCOCC3)c2)nc1`, the INHIBITION is recorded as 7.58%. As for `Cc1cc(N2CCC(NS(C)(=O)=O)CC2)nc(C(C)C)n1`, the INHIBITION is 49%. Regarding `Cn1cc(CCC(=O)NCc2ccccc2OC(C)(C)C)cn1`, the INHIBITION turned out to be -1.3%. Take `Cc1noc(C(C)C)c1C(=O)NCC(c1cccs1)N(C)C` (stereo not given): the INHIBITION is reported as 2.3%. In the case of `Cc1ccc(CN2CC[C@@H](NC(=O)c3cccnc3)[C@H](O)C2)o1`, the INHIBITION came out at 31.1%. With `CS(=O)(=O)N1CCC(c2nnc3ccc(C(=O)N4CCCC4)cn23)C1` (stereo not given), the INHIBITION stood at 40.4%. To `CS(=O)(=O)N1CCC(C(=O)NC(Cc2ccsc2)c2nccs2)CC1` (stereo not given) belongs 38.1%; to `Cc1ccc(C(=O)N2CCC(n3cc(CO)nn3)CC2)cn1`, 55.9%. The same measure for `Cc1ccccc1OCCCNC(=O)C1(C)CC(=O)N2C=CC=CC2=N1` (stereo not given): 9.63%; for `Cc1nc(CO[C@@H]2CN(Cc3ccco3)[C@@H]3COC[C@@H]32)cs1`: 18.2%; for `CN1CCN(C)C(CNC(=O)N(C)Cc2ccccc2Cl)C1` (stereo not given): 17.1%. On to `Cn1nccc1C1CCN(CC(=O)NCC2CC2)CC1`, for which the INHIBITION came out at 70.8%.

Consider `Cc1noc([C@H]2C[C@@H]3CCN(C(=O)N(C)C)C[C@H]3O2)n1`, for which the INHIBITION is reported as 54.6%. For the molecule `CNS(=O)(=O)c1c(C)sc2ccccc12`, the INHIBITION is -77.9%. In the case of `CCC(=O)N1CCC1c1cc(NC2CCCC2)nc(C)n1` (stereo not given), the INHIBITION was found to be 14.5%. On to `Cc1ccc(OC2CCN(CCn3cncn3)CC2)cc1`, for which the INHIBITION was found to be 86.8%. To `O=C(NCC1CC1)c1cc2c(s1)CCN2C(=O)c1cccnc1` belongs -26.1%; to `O=C1CC[C@H]2[C@H](CCN2C(=O)C2CCCO2)N1Cc1ccncc1` (stereo not given in full), 8.69%; to `O=C(c1ccc(Cl)cc1F)N1CCC(Cn2cc(CO)nn2)CC1`, 6.67%.

Regarding `C=C(C)COc1cccc(CNCCc2nc(N)cc(O)n2)c1`, the INHIBITION stood at 52.6%. As for `Cc1ccc(C)c(NC(=O)Cn2cc(I)cn2)c1`, the INHIBITION is 49.1%. To `COC(=O)C(C)Sc1nnnn1C1CCOCC1` (stereo not given) belongs 23.6%. Consider `O=C(c1cscn1)N1CCC2(COc3ncccc3S(=O)(=O)N2)C1` (stereo not given), for which the INHIBITION is given as 48.2%. To `CNC(=O)[C@H]1CC[C@@H]2[C@@H](CCN2CCOCc2ccccc2)O1` belongs 45.7%; to `CC(C)NC(=O)N1CCCCC1c1nnc2n1CCNC2` (stereo not given), 54.9%; to `COc1ccc(CC(=O)NC(CC(=O)O)c2ccc(F)cc2)cc1OC` (stereo not given), 29%. As to `CC(C)c1nccn1C1CCCN(C(=O)c2cc(C(N)=O)cs2)C1` (stereo not given), the INHIBITION turned out to be 35.3%. To `N#Cc1ccccc1CN1C[C@H]2CC[C@@H](C1)N(Cc1cscn1)C2=O` belongs 6.8%; to `COC(=O)C(C)(C)NC(=O)c1cnc(Cc2ccc(F)cc2)s1`, 92.8%. To `O=C(C1CCCC1)N1CCC(Nc2ccncn2)CC1` belongs 49.9%; to `Cc1ncsc1C(=O)NCCc1cccs1`, -25.667%; to `OCc1cn([C@@H]2c3ccccc3C3(CCNCC3)[C@H]2O)nn1`, -76.9%. In the case of `O=C(c1ccno1)N1CCOC[C@H](Oc2ccccc2)C1`, the INHIBITION is 25.3%. The same measure for `COc1ccc(CN(C(=O)C2CCCOC2)c2ccncc2)cc1` (stereo not given): 66.3%.

Take `O=C(NCCN1CCCCC1)c1ccoc1`: the INHIBITION is listed as 16.1%.

With `Cc1ccccc1NCc1nc2n(n1)CCCCC2`, the INHIBITION turned out to be 34.2%. Consider `Cc1cc(C)cc(C(=O)Nc2cn[nH]c2)c1`, for which the INHIBITION is given as 7.77%. As to `Cc1ccc(C(=O)NCCCN2CCOCC2)c(Cl)c1`, the INHIBITION was -56.5%. The same measure for `O=C(c1cc(Cl)c2c(c1)OCCCO2)N(CC1CCOC1)C1CC1` (stereo not given): 30.9%; for `COC(=O)NCC(=O)NCc1nn(-c2ccccc2)c2c1CCC2`: 24.75%; for `COC(=O)N1CCC(NC(=O)c2cc(S(N)(=O)=O)ccc2C)CC1`: 14.6%.

Take `CN1CCOC(CNCc2ccc(OCc3ccccn3)cc2)C1` (stereo not given): the INHIBITION was determined as -38.7%. The same measure for `CCOCC(=O)NC1(c2cccc(Br)c2)CC1`: 45.1%; for `C[C@@H](CO)NC(=O)c1ccc2nc(NS(C)(=O)=O)sc2c1`: 54.2%.
